Experimental data taken from PubChem BioAssay (NCI).
This is part of a sample that, as a whole, favours compounds with a hit. Of some 83,000 tested, about 20% had one in any assay.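 Growth was measured after 48 h exposure to one concentration of compound in 96-well plates. Values under 10 count as active.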 The source made the active and inactive calls.

Columns and labels:
Assay in all cases: NCI-60 one-dose screen, 48 h (100 = growth as untreated, 0 = no growth, -100 = all killed)
SR leukemia = conditions: 10 µM
RPMI-8226 leukemia = conditions: 10 µM
OVCAR-8 ovarian = conditions: 10 µM
OVCAR-5 ovarian = conditions: 10 µM
OVCAR-4 ovarian = conditions: 10 µM
SK-OV-3 ovarian = conditions: 10 µM
IGROV1 ovarian = conditions: 10 µM
OVCAR-3 ovarian = conditions: 10 µM
HS 578T breast = conditions: 10 µM
NCI/ADR-RES ovarian = conditions: 10 µM
T-47D breast = conditions: 10 µM
MDA-MB-435 melanoma = conditions: 10 µM
SW-620 colon = conditions: 10 µM
MCF7 breast = conditions: 10 µM unless noted
HCT-116 colon = conditions: 10 µM
HCC-2998 colon = conditions: 10 µM
KM12 colon = conditions: 10 µM
BT-549 breast = conditions: 10 µM

Measured: growth

Cc1ccc(Cl)cc1NC(=O)N(C)CCO
inactive: SR leukemia 113% | RPMI-8226 leukemia 97.4% | OVCAR-8 ovarian 112% | OVCAR-5 ovarian 111% | OVCAR-4 ovarian 136% | SK-OV-3 ovarian 114% | IGROV1 ovarian 93% | OVCAR-3 ovarian 130% | HS 578T breast 236% | NCI/ADR-RES ovarian 112% | T-47D breast 104% | MDA-MB-435 melanoma 117% | SW-620 colon 137% | MCF7 breast 88.7% | HCT-116 colon 112% | HCC-2998 colon 104% | KM12 colon 120%

CC(C)(C)c1cc(O)c(C(C)(C)C)cc1O
inactive: SR leukemia 92.5% | RPMI-8226 leukemia 54.1% | OVCAR-8 ovarian 93% | OVCAR-5 ovarian 97.2% | OVCAR-4 ovarian 74.6% | SK-OV-3 ovarian 125% | IGROV1 ovarian 110% | OVCAR-3 ovarian 99.2% | HS 578T breast 98.8% | NCI/ADR-RES ovarian 100% | T-47D breast 95% | MDA-MB-435 melanoma 91.9% | SW-620 colon 97% | MCF7 breast 83.7% | HCT-116 colon 86.6% | KM12 colon 101%

CN(C)c1ccc(CNC(C(=O)c2ccccc2)c2ccccc2)cc1 (stereo not drawn)
inactive: SR leukemia 90.8% | RPMI-8226 leukemia 94.4% | OVCAR-8 ovarian 95.9% | OVCAR-5 ovarian 110% | OVCAR-4 ovarian 99.1% | SK-OV-3 ovarian 103% | IGROV1 ovarian 98.2% | OVCAR-3 ovarian 114% | HS 578T breast 46.1% | NCI/ADR-RES ovarian 101% | T-47D breast 98.9% | BT-549 breast 98% | MDA-MB-435 melanoma 107% | MCF7 breast 107% | HCT-116 colon 50.8% | HCC-2998 colon 106% | KM12 colon 98.6%

Cc1ccccc1C1N=C2Oc3ccccc3C=C2C(=O)N1 (stereo not drawn)
inactive: SR leukemia 45.2% | RPMI-8226 leukemia 95.4% | OVCAR-8 ovarian 53.3% | OVCAR-5 ovarian 17.3% | OVCAR-4 ovarian 74.5% | IGROV1 ovarian 43.3% | HS 578T breast 32.8% | T-47D breast 48.1% | BT-549 breast 27.2% | MCF7 breast 20.8% | HCT-116 colon 42.1% | HCC-2998 colon 26.1% | KM12 colon 64.8%
active: SK-OV-3 ovarian -6.3% | OVCAR-3 ovarian -27.1% | NCI/ADR-RES ovarian 9.64% | MDA-MB-435 melanoma -57.7%

C[C@]12CC[C@@H]3c4ccc(OCC(=O)O)cc4CC[C@H]3[C@@H]1CCC2=O
inactive: SR leukemia 88.5% | RPMI-8226 leukemia 121% | OVCAR-8 ovarian 109% | OVCAR-5 ovarian 107% | OVCAR-4 ovarian 95.8% | SK-OV-3 ovarian 115% | IGROV1 ovarian 107% | OVCAR-3 ovarian 101% | HS 578T breast 95.5% | NCI/ADR-RES ovarian 96.4% | T-47D breast 114% | BT-549 breast 102% | MDA-MB-435 melanoma 116% | MCF7 breast 130% | HCT-116 colon 103% | KM12 colon 105%

CC1=CC(C)(C)NC(=S)N1c1ccc(S(=O)(=O)O)c2cccc(S(=O)(=O)O)c12
inactive: SR leukemia 109% | RPMI-8226 leukemia 113% | OVCAR-8 ovarian 114% | OVCAR-5 ovarian 105% | OVCAR-4 ovarian 117% | SK-OV-3 ovarian 115% | IGROV1 ovarian 95.9% | OVCAR-3 ovarian 99.9% | HS 578T breast 92.8% | NCI/ADR-RES ovarian 110% | T-47D breast 106% | MDA-MB-435 melanoma 106% | SW-620 colon 95.2% | MCF7 breast 108% | HCT-116 colon 107% | HCC-2998 colon 108% | KM12 colon 94.6%

CCN=c1cc2sc3cc(NCC)c(C)cc3nc-2cc1C
active: RPMI-8226 leukemia 2.43% | OVCAR-8 ovarian -16.3% | OVCAR-3 ovarian -33.8% | T-47D breast -1.96% | MDA-MB-435 melanoma -35.1% | SW-620 colon 0.622% | MCF7 breast -11.5% | HCT-116 colon 7.17% | KM12 colon -1.68%
inactive: SR leukemia 13.4% | OVCAR-5 ovarian 27.5% | OVCAR-4 ovarian 17.2% | SK-OV-3 ovarian 16.1% | IGROV1 ovarian 15.2% | HS 578T breast 50.8% | NCI/ADR-RES ovarian 19.9% | HCC-2998 colon 30.7%

CCOC(=O)CSc1c([N+](=O)[O-])ncn1C
inactive: SR leukemia 86.4% | RPMI-8226 leukemia 99.7% | OVCAR-8 ovarian 103% | OVCAR-5 ovarian 91.8% | OVCAR-4 ovarian 105% | SK-OV-3 ovarian 110% | IGROV1 ovarian 95.5% | OVCAR-3 ovarian 103% | HS 578T breast 103% | NCI/ADR-RES ovarian 101% | T-47D breast 101% | MDA-MB-435 melanoma 101% | SW-620 colon 103% | MCF7 breast 88.2% | HCT-116 colon 103% | HCC-2998 colon 107% | KM12 colon 96.2%

C=CC(=O)OCCCCCCCC
inactive: SR leukemia 82.6% | RPMI-8226 leukemia 104% | OVCAR-8 ovarian 105% | OVCAR-5 ovarian 101% | OVCAR-4 ovarian 109% | SK-OV-3 ovarian 108% | IGROV1 ovarian 114% | OVCAR-3 ovarian 103% | HS 578T breast 109% | NCI/ADR-RES ovarian 105% | T-47D breast 105% | MDA-MB-435 melanoma 106% | SW-620 colon 103% | MCF7 breast 95.3% | HCT-116 colon 100% | HCC-2998 colon 104% | KM12 colon 101%

N#CSc1cc(S(N)(=O)=O)ccc1N
inactive: SR leukemia 116% | RPMI-8226 leukemia 109% | OVCAR-8 ovarian 102% | OVCAR-5 ovarian 107% | OVCAR-4 ovarian 108% | SK-OV-3 ovarian 108% | IGROV1 ovarian 106% | OVCAR-3 ovarian 113% | HS 578T breast 115% | NCI/ADR-RES ovarian 108% | T-47D breast 104% | BT-549 breast 98.6% | MDA-MB-435 melanoma 120% | MCF7 breast 94.5% | HCT-116 colon 102% | KM12 colon 107%

O=[N+]([O-])c1ccc(Cl)c(S(=O)(=O)O)c1
inactive: SR leukemia 89.2% | RPMI-8226 leukemia 100% | OVCAR-8 ovarian 104% | OVCAR-5 ovarian 105% | OVCAR-4 ovarian 111% | SK-OV-3 ovarian 110% | IGROV1 ovarian 123% | OVCAR-3 ovarian 106% | HS 578T breast 104% | NCI/ADR-RES ovarian 108% | T-47D breast 103% | MDA-MB-435 melanoma 117% | SW-620 colon 107% | MCF7 breast 98.4% | HCT-116 colon 104% | HCC-2998 colon 102% | KM12 colon 105%

Cc1nc2ccccc2c2nnc(SCC(=O)N(Cc3ccccc3)c3ccccc3)n12
inactive: SR leukemia 67.6% | RPMI-8226 leukemia 78.8% | OVCAR-8 ovarian 100% | OVCAR-5 ovarian 95% | OVCAR-4 ovarian 91.7% | SK-OV-3 ovarian 93.8% | IGROV1 ovarian 71.6% | OVCAR-3 ovarian 93.4% | HS 578T breast 93.9% | NCI/ADR-RES ovarian 96.1% | T-47D breast 76.4% | MDA-MB-435 melanoma 96% | SW-620 colon 93.5% | MCF7 breast 102% | HCT-116 colon 43.1% | HCC-2998 colon 110% | KM12 colon 129%

S=c1[nH]ccn1-c1ccccc1Cl
inactive: SR leukemia 101% | RPMI-8226 leukemia 95.6% | OVCAR-8 ovarian 105% | OVCAR-5 ovarian 114% | OVCAR-4 ovarian 103% | SK-OV-3 ovarian 111% | IGROV1 ovarian 108% | OVCAR-3 ovarian 98.2% | HS 578T breast 142% | NCI/ADR-RES ovarian 115% | T-47D breast 107% | MDA-MB-435 melanoma 108% | SW-620 colon 111% | MCF7 breast 99.5% | HCT-116 colon 107% | KM12 colon 104%

O=C(O)[C@@H]1[C@H]2C[C@H]3c4[nH]c5ccccc5c4CCN3C[C@@H]2CC[C@@H]1O
inactive: SR leukemia 115% | RPMI-8226 leukemia 111% | OVCAR-8 ovarian 87.6% | OVCAR-5 ovarian 105% | OVCAR-4 ovarian 103% | SK-OV-3 ovarian 115% | IGROV1 ovarian 114% | OVCAR-3 ovarian 111% | HS 578T breast 102% | NCI/ADR-RES ovarian 112% | T-47D breast 114% | MDA-MB-435 melanoma 113% | SW-620 colon 100% | MCF7 breast 103% | HCT-116 colon 92.6% | HCC-2998 colon 135% | KM12 colon 113%

CCCCC/C=N/Nc1nc(C)cc(=O)[nH]1
inactive: SR leukemia 90.4% | RPMI-8226 leukemia 119% | OVCAR-8 ovarian 100% | OVCAR-5 ovarian 104% | OVCAR-4 ovarian 107% | SK-OV-3 ovarian 113% | IGROV1 ovarian 109% | OVCAR-3 ovarian 114% | HS 578T breast 101% | NCI/ADR-RES ovarian 99.9% | T-47D breast 103% | MDA-MB-435 melanoma 95.7% | SW-620 colon 104% | MCF7 breast 92.9% | HCT-116 colon 101% | HCC-2998 colon 98.8% | KM12 colon 106%

CCCOC(=O)C(O)c1ccccc1 (stereo not drawn)
inactive: SR leukemia 107% | RPMI-8226 leukemia 118% | OVCAR-8 ovarian 114% | OVCAR-5 ovarian 94.9% | OVCAR-4 ovarian 119% | SK-OV-3 ovarian 107% | IGROV1 ovarian 117% | OVCAR-3 ovarian 106% | HS 578T breast 104% | NCI/ADR-RES ovarian 109% | T-47D breast 104% | BT-549 breast 103% | MDA-MB-435 melanoma 111% | MCF7 breast 98.3% | HCT-116 colon 97.8% | HCC-2998 colon 110% | KM12 colon 101%

O=C(O)C(O)c1ccccc1 (stereo not drawn)
inactive: SR leukemia 94.7% | RPMI-8226 leukemia 113% | OVCAR-8 ovarian 105% | OVCAR-5 ovarian 103% | OVCAR-4 ovarian 98.6% | SK-OV-3 ovarian 109% | IGROV1 ovarian 107% | OVCAR-3 ovarian 112% | HS 578T breast 110% | NCI/ADR-RES ovarian 105% | T-47D breast 95.1% | BT-549 breast 97.1% | MDA-MB-435 melanoma 108% | MCF7 breast 99.1% | HCT-116 colon 96.7% | HCC-2998 colon 103% | KM12 colon 99.3%

O=C(O)CCCc1ccccc1
inactive: SR leukemia 96.9% | RPMI-8226 leukemia 110% | OVCAR-8 ovarian 96.7% | OVCAR-5 ovarian 104% | OVCAR-4 ovarian 117% | SK-OV-3 ovarian 110% | IGROV1 ovarian 121% | OVCAR-3 ovarian 121% | HS 578T breast 118% | NCI/ADR-RES ovarian 103% | T-47D breast 101% | MDA-MB-435 melanoma 98.9% | SW-620 colon 111% | MCF7 breast 104% | HCT-116 colon 104% | HCC-2998 colon 107% | KM12 colon 114%

O=C1C[C@H](c2ccccc2)[C@H](c2ccccc2)C1
inactive: SR leukemia 99.2% | RPMI-8226 leukemia 83.2% | OVCAR-8 ovarian 109% | OVCAR-5 ovarian 95.8% | OVCAR-4 ovarian 105% | SK-OV-3 ovarian 102% | IGROV1 ovarian 112% | OVCAR-3 ovarian 118% | HS 578T breast 112% | NCI/ADR-RES ovarian 106% | T-47D breast 99.1% | BT-549 breast 93.7% | MDA-MB-435 melanoma 108% | MCF7 breast 99.1% | HCT-116 colon 99.1% | KM12 colon 115%
